Experimental data as given in the supplement of paper PMC10981050.
Several values for one entry are separate records, joined by “and”; a condition that tells them apart may be missing. Identical values can stand only once. Counter-ions that a name gives are not always drawn.

Assays:
Assay in all cases: cell viability relative to vehicle control; higher = less cytotoxic
Conditions in all cases: 10 µM
K562 = test system: K562
Procedure, shortened: (§1)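 Each screen used CRISPR-edited mutant and wild-type clones from four leukaemia lines. Compounds were acoustically dispensed at a single 10 µM dose, and CellTiter-Glo luminescence was read after 48 h with the supernatant first removed. Viability was analysed in Genedata Screener and given as percent of the on-plate vehicle control.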

MARIMO = test system: MARIMO
Procedure, shortened: as §1

MOLM14 = test system: MOLM14
Procedure, shortened: as §1

OCI-AML2 = test system: OCI-AML2
Procedure, shortened: as §1

SMILES | cell viability (K562; SRSF2 genotype: SRSF2 P95H/wt) | cell viability (K562; SRSF2 genotype: SRSF2 wt/wt) [%] | cell viability (MARIMO; SRSF2 genotype: SRSF2 P95H/wt) [%] | cell viability (MARIMO; SRSF2 genotype: SRSF2 wt/wt) [%] | cell viability (MOLM14; SRSF2 genotype: SRSF2 P95H/wt) [%] | cell viability (MOLM14; SRSF2 genotype: SRSF2 wt/wt) [%] | cell viability (OCI-AML2; SRSF2 genotype: P95H/wt) [%] | cell viability (OCI-AML2; SRSF2 genotype: wt/wt) [%]
Cc1[nH]c(/C=C2\C(=O)Nc3ccc(S(=O)(=O)N(C)c4cccc(Cl)c4)cc32)c(C)c1C(=O)N1CCN(C)CC1 | 62.4% and 64.8% | 80.7 | 50.9 | 53.2 | 0.26 | 64.6 | 0.09 | 0.12
C[C@H](NC(=O)C(=O)Nc1ccccc1C(C)(C)C)C(=O)N[C@@H](CC(=O)O)C(=O)COc1c(F)c(F)cc(F)c1F | 106% and 107% | 108 | 111 | 107 | 90.2 | 101 | 111 | 106
Cc1ccccc1C(OCCN(C)C)c1ccccc1 (stereo not given) [Orphenadrine Hydrochloride] | 99.9% and 97.1% | 101 | 86.2 | 92.2 | 100 | 103 | 101 | 98.8
COc1ccc(-n2nc(C(N)=O)c3c2C(=O)N(c2ccc(N4CCCCC4=O)cc2)CC3)cc1 [Apixaban] | 99.3% and 102% | 103 | 97.9 | 112 | 107 | 105 | 98 | 96.7
C[C@@H]1O[C@@H](OC[C@H]2O[C@@H](Oc3c(-c4ccc(OCCO)c(OCCO)c4)oc4cc(OCCO)cc(O)c4c3=O)[C@H](O)[C@@H](O)[C@@H]2O)[C@H](O)[C@H](O)[C@H]1O [Troxerutin] | 105% and 90.9% | 86.2 | 78.9 | 92.2 | 86.3 | 91.9 | 91.5 | 88
CC1=CCC[C@H](C)C(=O)C[C@@H](C(C)C)C(=O)C1 [Curdione] | 93.2% and 88.9% | 83.8 | 93.8 | 90.8 | 91.2 | 87.5 | 91 | 87.2
COC(=O)C=Cc1ccc(O)cc1 [Methyl 4-hydroxycinnamate] | 95% and 87.9% | 82.3 | 83.5 | 97.5 | 85.6 | 95.2 | 105 | 105
O=C1C(c2c(O)[nH]c3ccccc23)=Nc2ccccc21 [Indirubin] | 92.2% and 98.7% | 87.3 | 92.3 | 87.8 | 87.5 | 87.9 | 91.8 | 92.9
Cc1nc2n(c(=O)c1CCN1CCC(c3noc4cc(F)ccc34)CC1)CCCC2O (stereo not given) [Paliperidone] | 84.4% and 93.4% | 80.7 | 90.2 | 93.2 | 83.5 | 91.8 | 89 | 91.2
CC1CCc2c(N3CCC(O)CC3)c(F)cc3c(=O)c(C(=O)O)cn1c23 (stereo not given) [Nadifloxacin] | 94% and 98.4% | 92.4 | 102 | 105 | 107 | 108 | 114 | 94
C[C@H](N=C(NC#N)Nc1cccc2ncccc12)c1ccccc1 | 99.3% and 100% | 97 | 104 | 107 | 97.6 | 98.4 | 108 | 112
COc1ccc(S(=O)(=O)Nc2cc(-c3c(O)ccc4ccccc34)c(O)c3ccccc23)cc1 | 7.52% and 4.96% | 34.5 | 0.33 | 0.36 | 0.32 | 0.34 | 0.37 | 0.35
Cc1cc(NC(=O)Nc2ccc(N(C)C)cc2)c2cc(F)cc(F)c2n1 | 89.9% and 95.8% | 93.1 | 98.3 | 109 | 102 | 105 | 83.8 | 94.9
Cn1c(=O)cc(C(=O)Nc2ccc3c(c2)OCCO3)c2ccccc21 | 97.4% and 96% | 94 | 99 | 104 | 102 | 100 | 93.4 | 101
CO/N=C(\C(=O)N[C@@H]1C(=O)N2C(C(=O)[O-])=C(C[N+]3(C)CCCC3)CS[C@H]12)c1csc(N)n1 [Cefepime Dihydrochloride Monohydrate] | 101% and 102% | 106 | 96.3 | 109 | 105 | 107 | 104 | 113
CCOC(=O)[C@H](CCc1ccccc1)N[C@@H](C)C(=O)N(CC(=O)O)C1Cc2ccccc2C1 [Delapril Hydrochloride] | 100% and 97.5% | 95.8 | 91 | 100 | 86.3 | 90.7 | 94 | 91.6
COc1cc(/C=C/C(=O)O[C@H]2CC[C@]34C[C@]35CC[C@]3(C)[C@@H]([C@H](C)CCC=C(C)C)CC[C@@]3(C)[C@@H]5CC[C@H]4C2(C)C)ccc1O [Gamma-Oryzanol] | 96.7% and 93.9% | 97.5 | 98.5 | 107 | 103 | 101 | 97.7 | 107
OCc1cc([C@@H](O)CNCCCCCCOCCOCc2c(Cl)cccc2Cl)ccc1O [Vilanterol Trifenate] | 85% and 94.3% | 87 | 79.5 | 86.2 | 72.8 | 82.9 | 73.9 | 76.3
NCc1ccc(S(N)(=O)=O)cc1 [Mafenide Acetate] | 102% and 98.3% | 94.8 | 95.8 | 106 | 91.9 | 101 | 102 | 110
CCCc1nn(C)c2c(=O)[nH]c(-c3cc(S(=O)(=O)N4CCN(C)CC4)ccc3OCC)nc12 [Sildenafil citrate] | 100% and 106% | 103 | 106 | 108 | 108 | 111 | 118 | 109

SMILES | cell viability (K562; SRSF2 genotype: SRSF2 P95H/wt) | cell viability (K562; SRSF2 genotype: SRSF2 wt/wt) [%] | cell viability (MARIMO; SRSF2 genotype: SRSF2 P95H/wt) [%] | cell viability (MARIMO; SRSF2 genotype: SRSF2 wt/wt) [%] | cell viability (MOLM14; SRSF2 genotype: SRSF2 P95H/wt) [%] | cell viability (MOLM14; SRSF2 genotype: SRSF2 wt/wt) [%] | cell viability (OCI-AML2; SRSF2 genotype: P95H/wt) [%] | cell viability (OCI-AML2; SRSF2 genotype: wt/wt) [%]
COc1ccc(Cl)c(Nc2nc3ccccc3nc2NS(=O)(=O)c2cccc(NC(=O)C(C)(C)N)c2)c1 [Pilaralisib (XL147)] | 87.3% and 96.2% | 84 | 68.6 | 66 | 59.3 | 55 | 52.3 | 54.6
C[C@@]12C[C@@]3(O)O[C@@H](O1)[C@]1(COC(=O)c4ccccc4)[C@H]3C[C@@]12O[C@@H]1O[C@H](CO)[C@@H](O)[C@H](O)[C@H]1O [Paeoniflorin] | 100% and 109% | 102 | 101 | 101 | 107 | 111 | 112 | 97.3
Cc1cc(C#N)cc(C)c1Oc1nc(Nc2ccc(C#N)cc2)nc(N)c1Br [Etravirine (TMC125)] | 101% and 96.6% | 94.6 | 97 | 108 | 107 | 102 | 99.5 | 117
Cc1ccc(NC(=O)c2cccc(C(C)(C)C#N)c2)cc1Nc1ccc2ncn(C)c(=O)c2c1 | 12.9% and 33% | 25.2 | 44 | 40.9 | 44.9 | 35.3 | 42.7 | 41.7
O=C(O)c1ccc(-c2ccc(C=C3SC(=S)N(Cc4ccccc4)C3=O)o2)cc1 [Leukadherin-1] | 89.1% and 83.5% | 82.9 | 85.4 | 96.4 | 82.3 | 91.9 | 89 | 112
CCCCC1OC(=O)c2ccccc21 (stereo not given) [3-n-Butylphathlide] | 93.7% and 104% | 91.5 | 91.9 | 104 | 99.8 | 96.7 | 90.6 | 94.2
NC1=N[C@@](c2cccc(-c3cncnc3)c2)(c2ccnc(C(F)F)c2)c2cccc(F)c21 | 76.9% and 74.8% | 81.4 | 80.1 | 95.2 | 85.7 | 84.1 | 71.1 | 71.3
CCc1cc(/C(C)=N/OCc2ccc(C3CCCCC3)c(C(F)(F)F)c2)ccc1CN1CC(C(=O)O)C1 [BAF312 (Siponimod)] | 86.8% and 89.2% | 87 | 79.3 | 67.2 | 66.5 | 66.3 | 48.1 | 49.8
NC(=O)c1nc(F)cnc1O [Favipiravir (T-705)] | 98.6% and 95.8% | 95.8 | 91.7 | 92.5 | 89.8 | 94.8 | 100 | 93.2
CCN(CC)CCNC(=O)c1c(C)[nH]c(/C=C2\C(=O)Nc3ccc(F)cc32)c1C [Sunitinib] | 22.8% and 26.6% | 17.6 | 23.4 | 23.4 | 0.2 | 0.37 | 0.48 | 2.85
CCOc1cc(N)c(Cl)cc1C(=O)NCC1CN(Cc2ccc(F)cc2)CCO1 (stereo not given) [Mosapride citrate] | 82.7% and 81.9% | 80 | 74.1 | 89.5 | 103 | 93.2 | 81.5 | 82.3
C/C=C(/C)C(=O)O[C@H]1[C@@H](OC(=O)CC(C)C)c2c(ccc3ccc(=O)oc23)OC1(C)C [Praeruptorin E] | 65.9% and 77.1% | 79 | 57.4 | 53.9 | 69.4 | 76.3 | 25.6 | 52.9
CCC1(c2c[nH]cn2)Cc2ccccc2C1 [Atipamezole] | 82.9% and 78.3% | 81.6 | 83.2 | 85.9 | 78.9 | 88.9 | 90 | 89.7
COc1ccccc1OCCN [Carvedilol EP IMpurity E] | 112% and 110% | 113 | 98 | 102 | 103 | 107 | 119 | 117
Oc1cc(O)cc(/C=C/c2ccc(O)c(O)c2)c1 [Piceatannol] | 86.5% and 89.3% | 97 | 92.8 | 88.8 | 71.8 | 79.7 | 90.4 | 87.9
CCOc1cc(C(C)(C)C)ccc1C1=N[C@@](C)(c2ccc(Cl)cc2)[C@@](C)(c2ccc(Cl)cc2)N1C(=O)N1CCN(CCCS(C)(=O)=O)CC1 | 80.8% and 82.7% | 79.8 | 91.2 | 107 | 0.32 | 0.35 | 0.58 | 13.8
CC(C(=O)O)c1ccc(C(=O)c2cccs2)cc1 (stereo not given) [Suprofen (Profenal)] | 107% and 103% | 93.2 | 94.7 | 110 | 98.9 | 99.9 | 88.8 | 94.2
Cc1cc(C)c(CNC(=O)c2cc(-c3ccc(CN4CCOCC4)cc3)cc3c2cnn3C2CCCC2)c(=O)[nH]1 | 105% and 117% | 120 | 113 | 111 | 104 | 107 | 111 | 106
COc1ccc(CC2c3cc(OC)c(OC)cc3CC[N+]2(C)CCC(=O)OCCCCCOC(=O)CC[N+]2(C)CCc3cc(OC)c(OC)cc3C2Cc2ccc(OC)c(OC)c2)cc1OC (stereo not given) [Atracurium besylate] | 90% and 97.2% | 87.9 | 87.3 | 84.9 | 75 | 97.1 | 115 | 108
CC(C)OC(=O)C(C(=O)OC(C)C)=C1SC=CS1 [Malotilate] | 92.5% and 94.4% | 93.6 | 76.5 | 83.6 | 89.5 | 99.4 | 85 | 88.8
